# Experimental data from PubChem BioAssay AID624331 (National Center for Advancing Translational Sciences (NCATS), 2012).
# Inconclusive results are not listed. Values without a mark were called inactive. Activity calls are given as the source filed them. Calls follow the shape of the dose curve; as a rule, active = well fitted activation curve with a large enough effect; inconclusive = small, poorly fitted or top-dose-only effect; inactive = no such curve, though single readings can be large or run the other way.
# Assay: qHTS assay for re-activators of p53 using a Luc reporter: Hit Validation with no p53 Expressed; as to activity change, positive = activation: 0% is about no effect
# Details: p53-null cells, luciferase reporter counter-screen; series mostly up to 46.1 µM; activity change, positive = activation: at the top concentration
# Method in brief: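 Without p53 expression, cells (1000/well, Opti-MEM + 10% FBS) were exposed 24 h at 37 deg C to compounds in a 1:5 series from 10 mM stock (top 46.1 µM in well). Luminescent signal read 10 min after Amplite addition; actives flag unspecific activation.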
# Potency is read from the fitted curve at half-maximal effect.
Compound,"activity change, positive = activation",Potency
O=C(Nc1ccc(CN2CCOCC2)cc1)c1cc2ccccn2n1,9.72%,
Fc1ccccc1/C=C/c1ccc2ccccc2n1,-10.9%,
Cc1nc(SCC(=O)Nc2nccs2)c(C#N)c(C)c1C,9.01%,
Cc1ccc(C2=CC(c3ccc(N(C)C)cc3)n3nnnc3N2)cc1 (stereo not given),39.1%,
O=C1NC(c2ccc(Br)cc2)=N/C1=C/c1ccco1,14.3%,
CC(C)C(=O)OCC(=O)Nc1ccc(N=Nc2ccccc2)cc1,34.9%,
CC1=CN2C(=N)/C(=C/c3ccc(C)o3)C(=O)N=C2S1,-17.3%,
c1ccc2c(c1)CCN(c1nc3cc4c(cc3s1)OCO4)C2,16.3%,
N#CC(Cc1ccccc1)(Cc1ccccc1)C(=O)NN,,29.1 µM (active)
O=C(CCC1CCCC1)Nc1ccc(Br)cn1,74.3%,
COc1ccc(CCC(C)NCC(C)c2ccccc2)cc1 (stereo not given),38.1%,
CC(=O)Nc1cccc(C(=O)N/N=C/c2ccccc2F)c1,92.9%,
Cc1ccc(OC(=O)c2cccc(S(=O)(=O)N3CCCC3)c2)c(-n2nc3ccccc3n2)c1,15.2%,
COCC(=O)Nc1nnc(COc2ccccc2)s1,31.1%,
CC(=O)N/C(=C/c1ccc2c(c1)OCO2)C(=O)Nc1ccccc1,-13.1%,
Cc1ccc(C(=O)N2CC(=O)Nc3ccc(F)cc3C2c2ccc(F)cc2)cc1[N+](=O)[O-] (stereo not given),-57%,
CSC1=NCCN1C(=O)c1ccc(Br)o1,28.7%,
CC(=O)c1cccc(NC(=O)c2sc(Cl)nc2C)c1,-42.3%,
O=C(Nc1ccc(Cl)cc1C(F)(F)F)c1ccccc1,-19.7%,
Cc1cccc(Nc2nc(N3CCOCC3)nc(N3CCOCC3)n2)c1,17.9%,
